In PubChem BioAssay (Tox21) one finds Potency and outcome data, which are given here for 7 compounds.

Molecules are shown by their SMILES. A number with no mark means an inactive call. Inconclusive results are not listed. Calls of active or inactive are those of the source. Unless noted, calls follow the shape of the full dose curve.

A short description of assay [1]: Nuclear factor erythroid 2-related factor 2/antioxidant responsive element (Nrf2/ARE) small molecule agonists: qHTS cell viability counter screen in human keratinocytes (AID 1919968; active = well fitted curve in the direction sought with a large enough effect in the repeat runs; an effect the other way counts as inactive or inconclusive; also: nearly all actives have a fitted effect of over 55% in size). An outline of the steps:
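Measured as CellTiter-Fluor fluorescence, this readout tracks cytotoxicity in the same wells as the ARE-luciferase screen. HaCaT reporter cells (1,500/well) received compounds after a 5 h pre-incubation and were exposed for 23 h.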
(In general: qHTS replaces the single test concentration by a dilution series.)

A short description of assay [2]: Nuclear factor erythroid 2-related factor 2/antioxidant responsive element (Nrf2/ARE) small molecule agonists: luciferase reporter gene qHTS assay in human keratinocytes (AID 1919969; also: nearly all actives have a fitted effect of over 35% in size). (In general: A reporter such as luciferase makes a cellular process visible.)
Assay [3] addresses Gonadotropin-releasing hormone receptor (Homo sapiens) (UniProt P30968). As to the kind of experiment: Human gonadotropin-releasing hormone receptor (GnRHR) small molecule agonists, calcium flux assay in GnRHR-HEK293 cells (AID 1920063). Also: nearly all actives have a fitted effect of over 35% in size. An outline of the steps:
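Fluorescence kinetics (480 nm excitation, 540 nm emission; 3 min, 1 s steps) report calcium mobilisation in human GnRHR-HEK293 cells in agonist mode. Dye incubation: 1 h, 37 C.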

For assay [4], the target named is KiSS-1 receptor (Homo sapiens) (UniProt Q969F8). As to the kind of experiment: Human kisspeptin (KISS1R) small molecule agonists, calcium flux assay in KISS1R-HEK293 cells (AID 1920064; active = well fitted curve in the direction sought with a large enough effect in the repeat runs; an effect the other way counts as inactive or inconclusive). An outline of the steps:
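Measures KISS1R agonism through calcium-sensitive dye fluorescence in stably transfected HEK293 cells, read for 3 min after pin-tool compound delivery; 15-point titrations in triplicate.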
On the technique in general: Calcium flux is commonly read through the fluorescence of an indicator in the cells.

Assay [5] in a line: G protein-coupled receptor (GPCR) small molecule agonists, calcium flux assay: HEK293 wild type cell line counter screen (AID 1920065). An outline of the steps: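 Readout: fluorescence at 480 nm excitation/540 nm emission, sampled at 1 s intervals for 3 min. Cells had been cultured 18 h, then dye-loaded 1 h at 37 C before compound or ATP addition.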
The nature of assay [6]: p53 small molecule agonists, cell-based qHTS assay with human liver microsomes (AID 1963577).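 Also: p53 response element beta-lactamase reporter cells with liver microsomes plus NADPH.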 The gist of the method: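 Metabolically competent format: test substances, human liver microsomes and NADPH (both 0.5 mg/mL final) incubated with p53RE-bla cells 16 h at 37 C. Beta-lactamase reporter signal then quantified by fluorescence.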
Assay [7] is described as follows: p53 small molecule agonists, cell-based qHTS assay with rat liver microsomes (AID 1963578). An outline of the steps: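 Each plate received p53RE-bla cells, then compound, then rat liver microsomes and NADPH (both 0.5 mg/mL final). Plates were held 16 h at 37 C, and beta-lactamase activity was detected with LiveBLAzer over 2 h.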
Assay [8] in a line: p53 small molecule agonists, cell-based qHTS assay with human liver microsomes: qHTS cell viability counter screen (AID 1963579). Also: nearly all actives have a fitted effect of over 45% in size. An outline of the steps:
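Tox21 library compounds, delivered from DMSO stocks, were tested on p53RE-bla cells together with 0.5 mg/mL human liver microsomes and 0.5 mg/mL NADPH (final) over 16 h at 37 C; CellTiter-Glo luminescence served as the cytotoxicity measure.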

Assay [9] is described as follows: p53 small molecule agonists, cell-based qHTS assay with rat liver microsomes: qHTS cell viability counter screen (AID 1963580). Also: nearly all actives have a fitted effect of over 45% in size. An outline of the steps: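 p53RE-bla HCT-116 cells (4,000/well) rested 5 h at 37 C, then given Tox21 compounds in DMSO with rat liver microsomes (0.5 mg/mL final) plus NADPH (0.5 mg/mL final) for 16 h at 37 C. Viability read by CellTiter-Glo luminescence after 30 min at room temperature.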

Assay [10] in a line: p53 small molecule agonists, cell-based qHTS assay: qHTS cell viability counter screen (AID 1963581). Also: nearly all actives have a fitted effect of over 45% in size. An outline of the steps:
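In the same plates used for the p53 bla reporter, HCT-116 cells given compounds for 16 h at 37 C received CellTiter-Glo; luminescence was recorded 30 min later at room temperature.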

For assay [11], the target named is 5-hydroxytryptamine receptor 2A (Homo sapiens) (UniProt P28223). As to the kind of experiment: 5-hydroxytryptamine receptor 2A (HTR2A) small molecule agonists, cell-based qHTS assay (AID 1963587). Also: nearly all actives have a fitted effect of over 30% in size. The gist of the method:
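HTR2A-CHO cells, plated 18 h at 37 C/5% CO2, dye-loaded 1 h at 37 C; compounds in DMSO added by pin tool (agonist mode). Intracellular calcium flux read as kinetic fluorescence on FDSS over 2 min at 1 s intervals.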

In assay [12] the target is Muscarinic acetylcholine receptor M1 (Homo sapiens) (UniProt P11229). As to the kind of experiment: Cholinergic receptor muscarinic 1 (CHRM1) small molecule antagonists, cell-based qHTS assay (AID 1963588). Also: nearly all actives have a fitted effect of over 40% in size. The gist of the method:
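CHRM1-CHO calcium-flux assay, antagonist mode. Cells were seeded 18 h, dye-loaded 1 h at 37 C and given compound for 5 min at RT, then acetylcholine was added at 50nM. FDSS fluorescence was read 3 min; 15 concentrations, three runs.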

The target is the same in assay [13]. As to the kind of experiment: Cholinergic receptor muscarinic 1 (CHRM1) small molecule agonists, cell-based qHTS assay (AID 1963589). Also: nearly all actives have a fitted effect of over 35% in size. The gist of the method: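 Each compound was tested at 15 concentrations across three independent runs on dye-loaded CHO cells stably expressing human CHRM1, reading intracellular calcium fluorescence kinetically at 1 sec intervals.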

Assay [14] can be described thus: cAMP Responsive Elements (CRE) small molecule agonists, cell-based qHTS assay (AID 1963590). The gist of the method: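 Cell line: CRE-bla HEK 293T; medium DMEM/10% dialyzed FBS/0.1 mM NEAA/1 mM pyruvate/25 mM HEPES; 3 h compound exposure; beta-lactamase FRET readout after 2 h substrate loading at RT.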
Assay [15] in a line: cAMP Responsive Elements (CRE) small molecule antagonists, cell-based qHTS assay (AID 1963591; active = well fitted inhibition curve with a large enough effect in the signal ratio in the repeat runs, not every such curve was filed as active; the % refers to the signal ratio; also: potency is read from the fitted curve at half-maximal effect). The gist of the method: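 Inhibition of NKH477-driven (0.25 uM final) CRE-beta-lactamase signal in HEK293T cells, 3 h compound exposure at 37 °C, detected by FRET substrate fluorescence.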
Assay [16] concerns the target Beta-2 adrenergic receptor (Homo sapiens) (UniProt P07550). As to the kind of experiment: Adrenergic beta2 receptor (ADRB2) small molecule antagonists, cell-based qHTS assay (AID 1963592). Also: series mostly up to about 92 µM; nearly all actives have a fitted effect of over 50% in size. An outline of the steps:
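Cells (CHO, stable ADRB2 overexpression) incubated 18-20hr at 37C; compounds added from DMSO; agonist mix (1nM isoproterenol, 100uM IBMX, 25uM Ro-20-1724) added; 0.5hr RT; d2-cAMP and anti-cAMP-cryptate added; 1hr RT; 665/615 nm read.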

Assay [17] shares this target. As to the kind of experiment: Adrenergic beta2 receptor (ADRB2) small molecule agonists, cell-based qHTS assay (AID 1963593).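 Also: CHO cells stably overexpressing human ADRB2.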 The gist of the method:
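CHO cells stably over-expressing ADRB2 were plated overnight at 37C, then dosed with compounds plus a stimulation mix containing 100uM IBMX and 25uM Ro-20-1724 for 0.5hr at room temperature. cAMP was measured by HTRF competition, 1hr.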

For assay [18], the target named is D(2) dopamine receptor (Homo sapiens) (UniProt P14416). As to the kind of experiment: Dopamine D2 receptor (DRD2) small molecule agonists, cell-based qHTS assay (AID 1963594). Also: nearly all actives have a fitted effect of over 35% in size. An outline of the steps: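 HEK293 cells stably expressing DRD2 were cultured 24 h at 37 C, then given Ro20-1724 (0.1 mM final) and compounds for 10 min at room temperature. NKH477 (200nM) was then added for 30 min. cAMP was read by HTRF.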

Assay [19] shares this target. As to the kind of experiment: Dopamine D2 receptor (DRD2) small molecule antagonists, cell-based qHTS assay (AID 1963595; active = well fitted inhibition curve with a large enough effect in the signal ratio in the repeat runs, with a control signal flat; the % refers to the signal ratio). An outline of the steps: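 HTRF cAMP read-out at 665 and 620 nm emission (340 nm excitation). Antagonist mode: compounds were tested against 12 nM quinpirole in DRD2-HEK293 cells, with 200 nM NKH477 raising cAMP and 0.1 mM Ro20-1724 blocking its breakdown.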

Muscarinic acetylcholine receptor M1 (Homo sapiens), sequence (P11229 whole entry, looked up): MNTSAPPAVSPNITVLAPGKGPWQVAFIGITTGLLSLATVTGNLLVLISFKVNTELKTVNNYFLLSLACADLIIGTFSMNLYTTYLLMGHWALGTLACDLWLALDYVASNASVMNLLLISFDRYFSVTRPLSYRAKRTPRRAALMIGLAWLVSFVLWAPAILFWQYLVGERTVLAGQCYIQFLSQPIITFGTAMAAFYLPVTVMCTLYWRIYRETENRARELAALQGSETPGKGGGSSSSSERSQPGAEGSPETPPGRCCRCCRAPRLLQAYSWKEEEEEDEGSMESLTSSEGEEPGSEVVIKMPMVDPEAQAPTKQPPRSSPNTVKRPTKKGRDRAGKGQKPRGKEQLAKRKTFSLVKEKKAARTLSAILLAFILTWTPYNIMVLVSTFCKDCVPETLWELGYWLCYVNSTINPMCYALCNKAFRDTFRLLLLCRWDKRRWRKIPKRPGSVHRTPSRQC
KiSS-1 receptor (Homo sapiens), sequence (Q969F8 whole entry, looked up): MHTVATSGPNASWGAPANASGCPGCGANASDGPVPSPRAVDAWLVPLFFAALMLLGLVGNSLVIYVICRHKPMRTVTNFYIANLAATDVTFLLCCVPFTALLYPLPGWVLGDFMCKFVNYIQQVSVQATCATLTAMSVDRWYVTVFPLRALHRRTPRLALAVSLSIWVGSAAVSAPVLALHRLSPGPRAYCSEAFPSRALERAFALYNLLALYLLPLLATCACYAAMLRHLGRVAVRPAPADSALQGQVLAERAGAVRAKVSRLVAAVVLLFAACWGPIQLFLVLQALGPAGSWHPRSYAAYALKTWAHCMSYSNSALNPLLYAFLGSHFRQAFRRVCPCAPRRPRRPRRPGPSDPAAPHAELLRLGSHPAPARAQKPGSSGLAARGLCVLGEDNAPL
D(2) dopamine receptor (Homo sapiens), sequence (P14416 whole entry, looked up): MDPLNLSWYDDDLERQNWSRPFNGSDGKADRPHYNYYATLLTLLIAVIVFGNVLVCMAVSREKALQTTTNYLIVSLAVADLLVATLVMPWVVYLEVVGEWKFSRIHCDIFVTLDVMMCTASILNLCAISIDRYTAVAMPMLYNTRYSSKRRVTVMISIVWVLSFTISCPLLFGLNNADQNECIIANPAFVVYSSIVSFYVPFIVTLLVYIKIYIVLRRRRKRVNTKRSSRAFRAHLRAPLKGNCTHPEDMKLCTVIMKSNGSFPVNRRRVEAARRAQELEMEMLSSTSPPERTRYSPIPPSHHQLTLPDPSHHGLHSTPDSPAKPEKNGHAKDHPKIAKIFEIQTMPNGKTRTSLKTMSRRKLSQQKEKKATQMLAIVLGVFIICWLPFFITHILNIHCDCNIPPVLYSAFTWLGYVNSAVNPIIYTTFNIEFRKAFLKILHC
5-hydroxytryptamine receptor 2A (Homo sapiens), sequence (P28223 whole entry, looked up): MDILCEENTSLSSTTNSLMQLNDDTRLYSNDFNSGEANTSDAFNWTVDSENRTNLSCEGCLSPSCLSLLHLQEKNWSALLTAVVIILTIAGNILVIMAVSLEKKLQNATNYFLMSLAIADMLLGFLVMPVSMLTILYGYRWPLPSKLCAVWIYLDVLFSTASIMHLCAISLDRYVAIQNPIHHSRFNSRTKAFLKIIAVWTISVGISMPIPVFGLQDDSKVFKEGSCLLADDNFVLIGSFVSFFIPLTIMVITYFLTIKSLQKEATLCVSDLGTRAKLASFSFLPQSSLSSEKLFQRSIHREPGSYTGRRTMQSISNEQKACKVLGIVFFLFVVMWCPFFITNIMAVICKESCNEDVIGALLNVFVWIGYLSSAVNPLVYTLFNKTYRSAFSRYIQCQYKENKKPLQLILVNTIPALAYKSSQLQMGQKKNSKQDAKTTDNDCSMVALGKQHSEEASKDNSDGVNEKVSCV
Beta-2 adrenergic receptor (Homo sapiens), sequence (P07550 whole entry, looked up): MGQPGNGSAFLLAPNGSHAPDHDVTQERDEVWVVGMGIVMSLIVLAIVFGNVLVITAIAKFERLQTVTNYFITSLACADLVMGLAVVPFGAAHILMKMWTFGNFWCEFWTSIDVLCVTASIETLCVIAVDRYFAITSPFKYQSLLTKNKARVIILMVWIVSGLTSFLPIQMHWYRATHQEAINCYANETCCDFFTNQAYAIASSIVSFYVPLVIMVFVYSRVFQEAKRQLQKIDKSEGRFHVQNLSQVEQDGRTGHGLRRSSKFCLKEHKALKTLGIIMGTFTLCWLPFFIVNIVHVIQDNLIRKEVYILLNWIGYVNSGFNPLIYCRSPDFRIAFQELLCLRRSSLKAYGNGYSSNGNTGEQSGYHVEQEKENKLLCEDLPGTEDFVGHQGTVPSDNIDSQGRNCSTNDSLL
Gonadotropin-releasing hormone receptor (Homo sapiens), sequence (P30968 whole entry, looked up): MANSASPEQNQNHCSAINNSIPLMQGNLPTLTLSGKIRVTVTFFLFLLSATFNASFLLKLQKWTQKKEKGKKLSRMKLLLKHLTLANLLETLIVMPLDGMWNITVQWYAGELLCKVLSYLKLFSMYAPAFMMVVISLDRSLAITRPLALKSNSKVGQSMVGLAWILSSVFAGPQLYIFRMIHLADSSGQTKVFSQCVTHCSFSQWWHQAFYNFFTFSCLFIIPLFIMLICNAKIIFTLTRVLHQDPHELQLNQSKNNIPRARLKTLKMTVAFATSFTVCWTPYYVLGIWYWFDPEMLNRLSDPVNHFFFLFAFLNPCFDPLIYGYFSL

Turning to `CC(=O)N(CC(=O)N(C)C)c1ccccc1`, the Potency entry in assay [1], in [2], in [3], in assay [6], in assay [7] and in assay [8] was “inactive” each time. Besides, the Potency result in [9], in assay [10], in assay [11], in assay [12], in assay [13] and in assay [14] was “inactive” in each case. For the same compound, the Potency result in assay [15], in [16], in assay [17] and in assay [18] was “inactive” throughout. In addition, the result in assay [4] and in assay [5] was inactive.
For `CCN(CC)CCNC(=O)COc1ccc(Cl)cc1`, the Potency result in [1], in assay [2], in assay [3], in assay [6], in [7] and in assay [8] was “inactive” each time. Besides, the Potency result in [9], in [10], in assay [11], in assay [12], in assay [13] and in [14] was “inactive” each time. Also, the Potency result in assay [15], in [16], in assay [17], in assay [18] and in assay [19] was “inactive” throughout. Besides, the outcome in [4] and in [5] was inactive.
As to `CCN(C(=O)c1cc(C)cc(OC[C@H](C)Nc2ccncc2)c1)C(C)C`, the Potency entry in assay [1], in assay [2], in assay [3], in assay [6], in [7] and in assay [8] was “inactive” each time. The Potency entry in assay [9], in assay [10], in [11], in assay [12], in assay [13] and in assay [16] was “inactive” throughout. The Potency result in [17], in assay [18] and in [19] was “inactive” each time. Also, the result in assay [4] and in assay [5] was inactive. The Potency in assay [15] was 21.4 µM (active).
As to `CO[C@H]1O[C@H](CO)[C@@H](O)[C@H](O)[C@H]1O`, the Potency result in assay [1], in assay [2], in assay [3], in assay [6], in assay [7] and in assay [8] was “inactive” in each case. The Potency result in assay [9], in [10], in assay [11], in assay [12], in assay [14] and in assay [15] was “inactive” each time. Moreover, the Potency entry in [16], in [17], in assay [18] and in [19] was “inactive” throughout. In addition, the outcome in assay [4] and in assay [5] was inactive.
Regarding `CCCCCCCC/C=C\CCCCCCCC(=O)OC`, the Potency result in [1], in assay [2], in [3], in assay [6], in assay [7] and in [8] was “inactive” throughout. Further, the Potency result in [9], in [10], in assay [11], in assay [12], in [13] and in [14] was “inactive” in each case. The Potency entry in assay [15], in assay [16], in assay [17], in [18] and in assay [19] was “inactive” in each case. Moreover, the outcome in assay [4] and in [5] was inactive.
In the case of `CCCCCCCCCCCSCC(=O)O`, the Potency result in [1], in assay [2], in [3], in [6], in assay [7] and in assay [8] was “inactive” throughout. In addition, the Potency entry in [9], in assay [10], in [11], in assay [13], in assay [16] and in [17] was “inactive” throughout. For the same compound, the outcome in assay [4] and in assay [5] was inactive.
With `Nc1ccc2cc(S(=O)(=O)O)cc(O)c2c1`, the Potency result in [1], in assay [2], in assay [3], in [6], in assay [7] and in assay [8] was “inactive” throughout. The Potency result in assay [9], in assay [10], in assay [11], in assay [12], in [13] and in [15] was “inactive” in each case. Also, the outcome in assay [4] and in assay [5] was inactive.
